Laboratory results taken from PubChem BioAssay (Tox21).
Several values for one entry are separate records, joined by “and”; a condition that tells them apart may be missing. Equal values may be shown once. Results filed as inconclusive are left out. Some structures have more than one record in an assay (separate samples or runs), and their calls can disagree. Activity calls are given as the source filed them. Unless noted, calls follow the shape of the dose curve; as a rule, active = well fitted curve in the direction sought with a large enough effect in the repeat runs; inconclusive = weak or mixed curves; inactive = no such curve, though single readings can be large; an effect the other way counts as inactive or inconclusive.

Experiments:
[1] = molecular target: Acetylcholinesterase (Homo sapiens) (UniProt P22303); experiment: Acetylcholinesterase (AChE) small molecule antagonists: fluorescence cell-based qHTS assay (AID 1347398; calls by dose curve; also: nearly all actives have a fitted effect of over 50% in size); settings: Potency: AChE activity
Chain of Acetylcholinesterase (Homo sapiens) (P22303 whole entry, looked up): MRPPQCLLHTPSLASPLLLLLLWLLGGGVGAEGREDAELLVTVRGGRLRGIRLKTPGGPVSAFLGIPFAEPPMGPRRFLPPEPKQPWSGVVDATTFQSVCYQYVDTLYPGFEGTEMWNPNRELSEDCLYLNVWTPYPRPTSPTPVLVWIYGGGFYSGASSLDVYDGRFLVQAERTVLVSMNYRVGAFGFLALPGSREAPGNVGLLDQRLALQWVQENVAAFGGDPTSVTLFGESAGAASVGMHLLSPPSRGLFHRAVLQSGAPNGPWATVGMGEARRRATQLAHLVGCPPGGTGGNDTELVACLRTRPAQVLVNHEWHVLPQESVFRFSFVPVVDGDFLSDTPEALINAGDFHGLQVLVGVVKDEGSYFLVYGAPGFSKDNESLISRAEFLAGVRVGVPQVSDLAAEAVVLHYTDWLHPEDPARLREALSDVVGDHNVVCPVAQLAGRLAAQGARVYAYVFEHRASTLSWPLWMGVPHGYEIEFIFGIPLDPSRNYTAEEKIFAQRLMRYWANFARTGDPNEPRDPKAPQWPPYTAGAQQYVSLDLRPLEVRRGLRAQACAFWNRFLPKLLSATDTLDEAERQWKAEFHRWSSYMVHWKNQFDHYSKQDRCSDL
Procedure, shortened: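 Read-out is Thiolite Green fluorescence at Ex/Em = 490/520 nm, formed by reaction with thiocholine released when cellular AChE in SH-SY5Y cells hydrolyzes acetylthiocholine. Compounds were preincubated 30 min at 37 C before substrate.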

[2] = molecular target: Acetylcholinesterase (Homo sapiens) (UniProt P22303); experiment: Acetylcholinesterase (AChE) small molecule antagonists: enzyme-based qHTS assay with human liver microsomes (AID 1347399; calls by dose curve; also: nearly all actives have a fitted effect of over 60% in size); settings: Potency: qHTS inhibition
Procedure, shortened: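 Recombinant human AChE (50 mU/mL in the enzyme mix) and human liver microsomes (0.25 mg/mL final) were preincubated with compound and NADPH (0.25 mg/mL final) for 30 min at 37 C. Acetylthiocholine/DTNB was then added; thiocholine was read colorimetrically after 10 min at room temperature.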

[3] = molecular target: Cytochrome P450 2D6 (Homo sapiens) (UniProt P10635); experiment: Cytochrome P450 Family 2 Subfamily D Member 6 (CYP2D6) small molecule antagonists: luciferase reporter qHTS assay (AID 1671196); also: nearly all actives have a fitted effect of over 50% in size; also: potency is read from the fitted curve at half-maximal effect; as to activity change, negative = inhibition: series mostly up to about 120 µM
Chain of Cytochrome P450 2D6 (Homo sapiens) (P10635 whole entry, looked up): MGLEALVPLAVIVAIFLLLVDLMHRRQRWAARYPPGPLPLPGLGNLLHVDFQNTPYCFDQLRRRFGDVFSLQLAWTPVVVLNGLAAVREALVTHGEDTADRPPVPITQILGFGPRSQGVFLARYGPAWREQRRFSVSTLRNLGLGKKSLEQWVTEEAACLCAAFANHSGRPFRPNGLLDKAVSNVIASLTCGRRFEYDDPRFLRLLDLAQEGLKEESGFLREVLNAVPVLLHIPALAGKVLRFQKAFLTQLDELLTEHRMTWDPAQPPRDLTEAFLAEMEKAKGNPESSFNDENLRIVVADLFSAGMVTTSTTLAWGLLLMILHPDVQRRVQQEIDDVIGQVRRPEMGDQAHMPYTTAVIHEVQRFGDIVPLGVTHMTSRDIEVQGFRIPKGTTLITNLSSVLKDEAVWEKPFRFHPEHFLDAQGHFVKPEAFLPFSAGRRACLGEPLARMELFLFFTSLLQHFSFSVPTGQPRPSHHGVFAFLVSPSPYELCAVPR
Procedure, shortened: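 Inhibition of CYP2D6 was gauged by loss of luminescence, since light produced tracks the luciferin generated from a proluciferin substrate. A 10 min room-temperature preincubation preceded 1 h NADPH-supported turnover.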

[4] = molecular target: Cytochrome P450 2C19 (Homo sapiens) (UniProt P33261); experiment: Cytochrome P450 Family 2 Subfamily C Member 19 (CYP2C19) small molecule antagonists: luciferase reporter qHTS assay (AID 1671197); also: nearly all actives have a fitted effect of over 65% in size; also: potency is read from the fitted curve at half-maximal effect; as to activity change, negative = inhibition: series mostly up to about 120 µM
Chain of Cytochrome P450 2C19 (Homo sapiens) (P33261 whole entry, looked up): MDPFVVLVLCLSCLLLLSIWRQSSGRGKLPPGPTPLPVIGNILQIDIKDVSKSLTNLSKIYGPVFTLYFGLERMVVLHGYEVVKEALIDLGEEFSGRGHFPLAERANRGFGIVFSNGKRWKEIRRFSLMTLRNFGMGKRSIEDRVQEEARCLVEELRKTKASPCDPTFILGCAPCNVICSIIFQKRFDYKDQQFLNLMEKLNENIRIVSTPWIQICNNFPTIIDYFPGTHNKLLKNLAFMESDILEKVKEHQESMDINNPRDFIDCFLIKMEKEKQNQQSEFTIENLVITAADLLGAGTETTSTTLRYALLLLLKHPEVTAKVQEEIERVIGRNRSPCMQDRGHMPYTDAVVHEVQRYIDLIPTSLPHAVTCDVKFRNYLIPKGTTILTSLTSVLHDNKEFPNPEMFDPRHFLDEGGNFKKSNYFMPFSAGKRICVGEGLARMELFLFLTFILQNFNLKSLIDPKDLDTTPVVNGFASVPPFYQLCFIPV
Procedure, shortened: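 Compounds were tested on CYP2C19 activity via proluciferin conversion to luciferin. The 37C, 1 h reaction followed NADPH addition; detection reagent stopped it.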

[5] = molecular target: Cytochrome P450 2C9 (Homo sapiens) (UniProt P11712); experiment: Cytochrome P450 Family 2 Subfamily C Member 9 (CYP2C9) small molecule antagonists: luciferase reporter qHTS assay (AID 1671198); also: nearly all actives have a fitted effect of over 50% in size; also: potency is read from the fitted curve at half-maximal effect; as to activity change, negative = inhibition: series mostly up to about 120 µM
Chain of Cytochrome P450 2C9 (Homo sapiens) (P11712 whole entry, looked up): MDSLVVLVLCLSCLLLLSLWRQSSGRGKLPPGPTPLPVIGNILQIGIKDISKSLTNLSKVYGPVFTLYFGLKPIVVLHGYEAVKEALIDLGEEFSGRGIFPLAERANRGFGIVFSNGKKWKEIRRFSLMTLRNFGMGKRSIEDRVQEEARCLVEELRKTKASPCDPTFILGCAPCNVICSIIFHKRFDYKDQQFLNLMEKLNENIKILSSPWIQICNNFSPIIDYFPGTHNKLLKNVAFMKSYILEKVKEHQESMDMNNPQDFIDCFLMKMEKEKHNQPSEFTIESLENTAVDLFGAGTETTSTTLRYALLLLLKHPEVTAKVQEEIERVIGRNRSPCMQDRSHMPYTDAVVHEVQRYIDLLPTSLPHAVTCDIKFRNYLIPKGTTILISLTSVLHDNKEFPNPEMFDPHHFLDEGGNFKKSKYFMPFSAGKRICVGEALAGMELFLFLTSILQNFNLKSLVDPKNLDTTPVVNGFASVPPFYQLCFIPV
Procedure, shortened: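 Enzyme-substrate mix preincubated with compound 10 min at room temperature; reaction started with NADPH regeneration solution, 1 h 37C. Luminescent luciferin product read after 20 min detection reagent.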

[6] = molecular target: Cytochrome P450 1A2 (Homo sapiens) (UniProt P05177); experiment: Cytochrome P450 Family 1 Subfamily A Member 2 (CYP1A2) small molecule antagonists: luciferase reporter qHTS assay (AID 1671199); also: nearly all actives have a fitted effect of over 50% in size; also: potency is read from the fitted curve at half-maximal effect; as to activity change, negative = inhibition: series mostly up to about 120 µM
Chain of Cytochrome P450 1A2 (Homo sapiens) (P05177 whole entry, looked up): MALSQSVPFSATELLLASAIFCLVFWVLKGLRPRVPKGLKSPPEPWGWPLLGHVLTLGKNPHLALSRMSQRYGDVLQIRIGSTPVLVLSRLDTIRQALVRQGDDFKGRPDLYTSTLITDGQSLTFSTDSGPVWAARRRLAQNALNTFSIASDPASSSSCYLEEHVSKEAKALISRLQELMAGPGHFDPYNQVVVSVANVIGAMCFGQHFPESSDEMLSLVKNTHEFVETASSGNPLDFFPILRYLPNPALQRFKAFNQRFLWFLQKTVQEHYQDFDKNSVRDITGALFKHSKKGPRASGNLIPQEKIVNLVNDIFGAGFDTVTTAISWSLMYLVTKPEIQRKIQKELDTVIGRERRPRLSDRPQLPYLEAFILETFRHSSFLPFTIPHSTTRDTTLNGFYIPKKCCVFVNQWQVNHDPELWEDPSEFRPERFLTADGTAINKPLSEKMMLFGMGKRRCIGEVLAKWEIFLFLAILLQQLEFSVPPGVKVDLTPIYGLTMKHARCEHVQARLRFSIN
Procedure, shortened: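 Signal from luciferin formed by CYP1A2 from a proluciferin substrate is read as luminescence, expressed in relative luminescence units. Compounds sit with enzyme 10 min, NADPH-driven reaction runs 1 h, all at room temperature.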

[7] = molecular target: Voltage-gated inwardly rectifying potassium channel KCNH2 (Homo sapiens) (UniProt Q12809); experiment: Human Ether-a-go-go-Related Gene (hERG) channel small molecule antagonists: fluorescence cell-based qHTS assay (AID 1671200); also: nearly all actives have a fitted effect of over 50% in size; also: potency is read from the fitted curve at half-maximal effect; as to activity change, negative = inhibition: series mostly up to about 77 µM
Chain of Voltage-gated inwardly rectifying potassium channel KCNH2 (Homo sapiens) (Q12809 whole entry, looked up): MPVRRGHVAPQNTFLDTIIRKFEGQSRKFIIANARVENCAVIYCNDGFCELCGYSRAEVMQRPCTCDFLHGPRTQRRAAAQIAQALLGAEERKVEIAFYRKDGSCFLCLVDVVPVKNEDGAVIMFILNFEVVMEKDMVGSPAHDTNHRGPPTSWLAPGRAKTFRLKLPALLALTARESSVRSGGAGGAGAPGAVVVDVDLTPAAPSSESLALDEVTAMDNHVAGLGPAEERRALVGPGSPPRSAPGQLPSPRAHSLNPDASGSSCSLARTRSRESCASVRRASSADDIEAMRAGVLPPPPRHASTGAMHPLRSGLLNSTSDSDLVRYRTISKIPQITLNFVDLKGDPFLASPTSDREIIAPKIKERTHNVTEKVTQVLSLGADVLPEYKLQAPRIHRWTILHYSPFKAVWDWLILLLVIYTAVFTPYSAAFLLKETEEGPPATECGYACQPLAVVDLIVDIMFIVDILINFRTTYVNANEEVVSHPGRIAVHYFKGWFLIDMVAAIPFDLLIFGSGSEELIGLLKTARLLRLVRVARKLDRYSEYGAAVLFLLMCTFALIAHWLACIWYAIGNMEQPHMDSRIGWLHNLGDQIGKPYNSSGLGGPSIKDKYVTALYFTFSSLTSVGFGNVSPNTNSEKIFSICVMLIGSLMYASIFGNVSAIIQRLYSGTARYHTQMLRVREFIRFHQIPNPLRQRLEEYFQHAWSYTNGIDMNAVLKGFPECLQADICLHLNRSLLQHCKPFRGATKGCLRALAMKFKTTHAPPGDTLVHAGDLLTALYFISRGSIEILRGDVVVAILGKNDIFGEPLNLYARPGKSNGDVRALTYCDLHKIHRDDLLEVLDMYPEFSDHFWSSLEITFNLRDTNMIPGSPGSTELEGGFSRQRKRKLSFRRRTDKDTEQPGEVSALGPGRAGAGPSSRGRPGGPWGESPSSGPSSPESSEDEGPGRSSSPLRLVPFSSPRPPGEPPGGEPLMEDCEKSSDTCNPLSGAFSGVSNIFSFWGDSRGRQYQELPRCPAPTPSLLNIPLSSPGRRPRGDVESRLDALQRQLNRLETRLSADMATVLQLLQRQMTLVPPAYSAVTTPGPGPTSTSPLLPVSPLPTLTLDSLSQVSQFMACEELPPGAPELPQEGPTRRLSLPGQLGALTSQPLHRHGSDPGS
Procedure, shortened: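 Thallium flux as potassium surrogate: FluxOR II dye loaded 1 h at room temperature into hERG-expressing U2OS cells, then stimulus buffer added after 10 min. Kinetic 480 nm excitation/540 nm emission read, 2 min.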

[8] = molecular target: Cytochrome P450 3A4 (Homo sapiens) (UniProt P08684); experiment: Cytochrome P450 Family 3 Subfamily A Member 4 (CYP3A4) small molecule antagonists: luciferase reporter qHTS assay (AID 1671201)
Chain of Cytochrome P450 3A4 (Homo sapiens) (P08684 whole entry, looked up): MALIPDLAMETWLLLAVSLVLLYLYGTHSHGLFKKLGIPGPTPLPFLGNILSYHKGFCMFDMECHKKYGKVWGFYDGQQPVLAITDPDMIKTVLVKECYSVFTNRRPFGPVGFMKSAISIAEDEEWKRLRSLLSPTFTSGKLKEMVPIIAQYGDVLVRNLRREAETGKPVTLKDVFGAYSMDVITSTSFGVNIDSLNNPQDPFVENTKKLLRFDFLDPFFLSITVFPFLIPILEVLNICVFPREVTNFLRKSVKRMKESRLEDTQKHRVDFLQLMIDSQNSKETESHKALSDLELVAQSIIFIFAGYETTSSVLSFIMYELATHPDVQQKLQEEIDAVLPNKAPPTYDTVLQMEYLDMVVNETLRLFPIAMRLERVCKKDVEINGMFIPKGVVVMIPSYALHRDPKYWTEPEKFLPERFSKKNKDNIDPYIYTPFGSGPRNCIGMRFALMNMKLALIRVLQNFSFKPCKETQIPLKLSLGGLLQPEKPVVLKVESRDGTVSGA
Procedure, shortened: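 Recombinant human CYP3A4 converts a proluciferin substrate to luciferin over 1 h at room temperature after NADPH regeneration solution is added (compound preincubated 10 min); detection reagent stops reaction, luminescence read 20 min later as relative units.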
% is scaled to controls: 0 for no effect and ±100 for the full control effect.

O=[N+]([O-])c1ccc(Nc2ccccc2)cc1
inactive: Potency [1] | Potency [2] | Potency [7]
active: Potency [3] 32 µM and 35.6 µM | Potency [4] 8.03 µM and 20 µM | Potency [5] 32 µM and 35.6 µM | Potency [6] 12.7 µM and 22.4 µM

CCOP(=O)(OCC)OCC
35 µM (active) and inactive: Potency [5]
17.5 µM (active) and inactive: Potency [6]
inactive: Potency [1] | Potency [2] | Potency [3] | Potency [7] | Potency [8]
49.4 µM (active) and inactive: Potency [4]

c1ccc(C2CO2)cc1 (stereo not given)
inactive: Potency [1] | Potency [2] | Potency [3] | Potency [6] | Potency [7] | Potency [8]
inactive and 71 µM (active): Potency [5]
inactive and 35.6 µM (active): Potency [4]

CCC(=O)Nc1ccc(Cl)c(Cl)c1
active: Potency [3] 36.3 µM | Potency [4] 22.9 µM and 35.6 µM | Potency [5] 64.6 µM and 63.3 µM | Potency [6] 5.13 µM and 7.1 µM
inactive: Potency [1] | Potency [2] | Potency [7]

CCN(CC)C(=O)C(C)Oc1cccc2ccccc12 (stereo not given)
active: Potency [4] 1.01 µM and 633 nM | Potency [5] 11.4 µM and 35.6 µM | Potency [6] 14.3 µM and 28.3 µM
inactive: Potency [1] | Potency [2] | Potency [3] | Potency [7]

O=NN(c1ccccc1)c1ccccc1
active: Potency [4] 39 µM and 35.6 µM | Potency [5] 34.8 µM and 63.3 µM | Potency [6] 34.8 µM
inactive: Potency [1] | Potency [2] | Potency [7]
21.9 µM (active) and inactive: Potency [3]

ClC(Cl)(Cl)Br
active: Potency [4] 39.4 µM
inactive: Potency [1] | Potency [2] | Potency [3] | activity change, negative = inhibition [4] 17.8% [at 23.6 µM] | activity change, negative = inhibition [5] -6.85% [at 23.6 µM] | Potency [6] | Potency [7] | Potency [8]

O=C(O)CF
inactive: Potency [1] | Potency [2] | Potency [3] | Potency [4] | Potency [5] | Potency [6] | Potency [7] | Potency [8]

COc1ccc(C=O)cc1OC
active: Potency [4] 9.04 µM and 71 µM | Potency [6] 32.1 µM and 31.7 µM
inactive: Potency [1] | Potency [2] | Potency [3] | Potency [5] | Potency [7]

CC(O)CN(CC(C)O)CC(C)O (stereo not given)
inactive: Potency [1] | Potency [2] | Potency [3] | Potency [4] | Potency [5] | Potency [6] | Potency [7]

CC(C)=CC1C(C(=O)OCN2C(=O)C3=C(CCCC3)C2=O)C1(C)C (stereo not given)
active: Potency [3] 22.4 µM and 15.5 µM | Potency [4] 8.94 µM and 3.89 µM | Potency [5] 35.6 µM and 27.5 µM | Potency [7] 38.9 µM
inactive: Potency [1] | Potency [2] | Potency [6]

Clc1ccccc1-c1nnc(-c2ccccc2Cl)nn1
inactive: Potency [1] | Potency [2] | Potency [3] | Potency [5] | Potency [7]
active: Potency [4] 31.4 µM and 6.31 µM | Potency [6] 5.59 µM and 7.08 µM

O=C1Nc2ccc(Cl)cc2C(c2ccccc2)=NC1O (stereo not given)
inactive: Potency [1]

Cc1ccc([N+](=O)[O-])cc1
inactive: Potency [1] | Potency [2] | Potency [3] | Potency [4] | Potency [5] | Potency [6] | Potency [7]

Clc1cccc(C(Cl)(Cl)Cl)n1
inactive: Potency [1] | Potency [2] | Potency [3] | Potency [4] | Potency [5] | Potency [7] | Potency [8]
active: Potency [6] 11.2 µM

OCCOCCO
inactive: Potency [1] | Potency [2] | Potency [3] | Potency [5] | Potency [6] | Potency [7]
82.1 µM (active) and inactive: Potency [4]

COC(=O)Nc1nc2ccccc2[nH]1
active: Potency [6] 11.2 µM and 20 µM
inactive and 71 µM (active): Potency [5]
inactive: Potency [1] | Potency [2] | Potency [3] | Potency [4] | Potency [7]

CCOC(=O)c1ccccc1N
active: Potency [6] 28.1 µM and 31.7 µM
inactive: Potency [1] | Potency [2] | Potency [3] | Potency [4] | Potency [5] | Potency [7] | Potency [8]

O=C(O)c1nn(Cc2ccc(Cl)cc2Cl)c2ccccc12
70.5 µM (active) and inactive: Potency [5]
62.8 µM (active) and inactive: Potency [3]
inactive: Potency [1] | Potency [2] | Potency [4] | Potency [6] | Potency [7] | Potency [8]
